The supplement of paper PMC5499739
In all, about 16,000 sequences were measured (“Z-score”: median about -0.37, highest 2% from about 3.1 on). The full list was thinned out, with the highest values kept by preference.

System: RBM10 RRM1-ZnF-RRM2 (GST-tagged construct)
Assay: RNAcompete 7-mer binding Z-score; higher = stronger binding preference
Description: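 RNAcompete: 20 pmol GST-tagged RBM10 RNA-binding constructs were incubated with a designed RNA pool of about 241,000 sequences up to 41 nt (1.5 nmol) on glutathione beads for 30 min at 4 °C and washed. Bound RNAs were identified by microarray hybridisation. Each RNA 7-mer is scored by a one-sided Z-score of its enrichment, computed over probes that contain the 7-mer within longer pool sequences.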

Sequence	RNAcompete 7-mer binding Z-score
AGGGACU	1.09
GCGGUGU	0.96
UGAGGCU	0.315
UGGAAGU	1.6
UCGUGCG	-0.027
GAAGGGU	4.15
GAAGGUU	2.96
GGGCCCA	-0.151
CCUAUAU	-0.799
UGUGACC	-0.176
GUGGGUA	3.07
CCAUAGA	-0.464
CGGAAAA	0.854
CGAGGGC	1.41
AGAGUGG	2.77
AAGGGAC	3.43
GUAAAAG	0.767
ACGGGUC	1.42
GCCACUU	-0.992
AAUGGGU	4.1
CGUCACU	-0.515
GCUCUCA	-0.526
GGAGGAU	2.27

Sequence	RNAcompete 7-mer binding Z-score
AAGAGGG	3.05
GGUUAGC	1.03
UGAUGGU	1.26
GGAAUGU	1.58
CACCAUC	-0.734
ACCGUAG	-0.147
AACGGAA	1.91
UGGAUAA	1.07
ACGUUUC	-0.912
UCUUCGG	-0.657
AUGGUGA	2.09
UAUGGGA	2.76
GCUUGUG	-0.479
CGGCUGA	-0.0306
UGGGCGG	3.38
AACCCUU	-1.03
GAGCGAG	3.3
GGGAGCC	0.891
CGCAAAC	-0.588
CAAAGGA	1.34
UCGGUGA	0.479
AGCGGGG	3.96
CAUAACU	-0.592

Sequence	RNAcompete 7-mer binding Z-score
CAGUACA	-0.0816
UGGAUGA	1.82
UUCAAUA	-0.151
GGGGGGC	2
GGGGUUU	2.36
AAGAUGU	0.13
AUAGGGC	2.14
GAGGGCU	1.27
GUGGAAA	2.46
AGGAAGU	1.21
AAGGGUC	2.01
UAGGGAG	3.15
AGAGCGG	1.46
CCUCCAA	-0.857
UGGCGGG	3.19
GAUAGGA	3.17
GAUAAGU	0.0969
AAAGAAC	-0.0343
ACAUCAG	-0.191
GUGGGCC	1.58
UUUAGGG	1.51
UGGUGGC	1.72
CGGUGGA	2.27

Sequence	RNAcompete 7-mer binding Z-score
GUCCAAA	-0.424
CUGAGGG	1.53
AGCAGGG	3.39
UCGGGUA	1.57
CGUAAUC	-0.511
CGGUAGU	0.37
AACGGGA	3.38
AGUGGUG	2.24
AUCUCUG	-0.846
UUUGACG	-0.551
GUUGGGA	3.05
GGGGGUA	3.52
CGUUGGA	0.548
GACCGAU	-0.479
AAGGGGG	3.91
AGACCGG	-0.366
UCCCGUU	-0.799
GCUCGAC	-0.53
UAGGGGU	3.84
GCGUGUC	-0.235
GAUAAGG	3.81
AGCAAGU	-0.0343
GACGGGU	2.37

Sequence	RNAcompete 7-mer binding Z-score
ACGAUAC	-0.413
GAGUAGG	3.6
ACAGAUU	-0.242
CUUCCUU	-0.759
CUAGAUU	-0.661
ACUGCUA	-0.653
AUUCCGG	-0.559
AAUCGCU	-0.825
UGGUAGG	3.16
GGUGGUC	2.11
UGUGGGU	2.9
GUGGGUG	3.76
AUCUACU	-0.806
GUUACUC	-0.581
UGGGAAG	3.99
ACCAGGC	-0.136
CAUAGGG	2.13
GGUGUGG	3.86
CGGUAGA	1.01
CGAGGGG	3.29
CUCUUCC	-0.879
AAAGGAA	3.51
GGGAGGU	3.39

Sequence	RNAcompete 7-mer binding Z-score
GGGUGCA	3
CUUAAAC	-0.646
GUGGGAC	2.4
UUGGGUA	1.95
CACGUUA	-0.406
GAAGGUG	4.37
AACAUGC	-0.435
GAUUCCA	-0.519
AAGGAAA	3.21
GGGGGAG	2.6
GUGUGGG	3.75
GUCGCUG	0.0495
CCACGCA	-0.664
UGGUAGU	0.585
CCCUCUU	-0.89
AUGAGGU	1.83
GAGGGUC	1.39
CGGGGGA	2.53
AGGAGGU	2.71
AGAGAGG	1.58
AGAAGAA	1
GCGGUAU	0.574
AGGGUGU	3.03

Sequence	RNAcompete 7-mer binding Z-score
GGCGGGU	2.57
CGGUUAG	0.691
GGAGGUU	2.23
GGUGGGG	4.34
UGGGAUA	2.85
CAAUGCA	-0.362
UGAAGGA	2.95
GGAAGGU	3.94
CGGAAUG	1.33
GCGUAGG	2.21
UAAGGGG	3.11
GAGGGAA	3.6
AAGGAAG	4.04
GUAGGAC	1.86
AUAAGCU	-0.391
UCGUUCA	-0.508
GGGAAUA	3.15
AAGCGGU	1.03
UGCAGGG	2.53
GGACAGG	3.23
UAUGGGG	3.19
GGCUCAA	-0.122
AAUAGGA	1.57

Sequence	RNAcompete 7-mer binding Z-score
CAAGGUG	2.13
CGUUCUC	-0.763
UUAGGGU	3.02
CAUGCUU	-0.861
AAAGCUC	-0.53
AAGGGCG	3.12
CCUCGGC	-0.701
GGAAAUC	0.931
ACCAGUC	-0.602
GUGACGA	0.68
AGGGUCA	1.51
GAGGGGA	3.29
GUCAAUU	-0.602
UAUGGAG	1.68
AAGGUUU	2.37
UCGGGAA	1.4
AGAAGGU	3.67
UAGGUAA	1.96
UCAUAUC	-0.613
ACGGCGG	1.11
CAGGAAA	1.26
GUAGGUG	3.25
GUGCUAG	0.268
